Holding throughout (experiment): DAPPL (digital affinity profiling via proximity ligation, sequencing); 10 mM Tris-HCl pH 7.5, 50 mM NaCl, 1 mM DTT, 4% glycerol, room temperature, 30 min; GST-TFs on glutathione beads, 16-mer random dsDNA library, 0.1% formaldehyde crosslink after washing; high values mean tight binding
Conditions in all cases: protein: recombinant; tags: N-terminal GST; dsDNA, one strand shown

In one assay the target is T1, FLI1 (Homo sapiens, UniProt Q01543 1-452).
T1 sequence: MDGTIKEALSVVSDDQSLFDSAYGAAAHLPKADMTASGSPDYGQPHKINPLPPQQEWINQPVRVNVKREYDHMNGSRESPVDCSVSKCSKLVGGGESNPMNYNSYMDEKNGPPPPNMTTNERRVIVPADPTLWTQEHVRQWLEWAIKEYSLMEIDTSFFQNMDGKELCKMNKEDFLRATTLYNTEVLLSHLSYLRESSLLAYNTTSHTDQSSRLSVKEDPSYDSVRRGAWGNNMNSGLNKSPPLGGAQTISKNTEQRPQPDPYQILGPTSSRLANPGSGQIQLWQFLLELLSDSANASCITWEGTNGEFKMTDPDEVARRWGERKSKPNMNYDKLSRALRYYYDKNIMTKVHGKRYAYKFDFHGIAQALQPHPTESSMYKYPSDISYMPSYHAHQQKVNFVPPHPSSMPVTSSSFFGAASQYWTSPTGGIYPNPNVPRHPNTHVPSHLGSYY
The gist of the method:
(§1)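 Each value of binding signal is a hexamer's read frequency for a factor divided by the same hexamer's frequency in the tag-only sample. Barcoded, bead-captured GST fusions of human transcription factors made in yeast were pooled with that sample and incubated with 200 nmole of a random double-stranded 16-mer DNA library in Tris/NaCl/DTT/glycerol buffer at room temperature for 30 min. Washing, 0.1% formaldehyde crosslinking, proximity ligation, PCR and Illumina NextSeq500 sequencing followed.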

Another assay has as its target ELF1 (Homo sapiens, UniProt P32519 1-619). The essentials:
as §1

In a further assay the target is SPIB (Homo sapiens, UniProt Q01892 1-262). The essentials:
as §1

The next assay deals with T2, SPIC (Homo sapiens, UniProt Q8N5J4 1-248).
T2 sequence: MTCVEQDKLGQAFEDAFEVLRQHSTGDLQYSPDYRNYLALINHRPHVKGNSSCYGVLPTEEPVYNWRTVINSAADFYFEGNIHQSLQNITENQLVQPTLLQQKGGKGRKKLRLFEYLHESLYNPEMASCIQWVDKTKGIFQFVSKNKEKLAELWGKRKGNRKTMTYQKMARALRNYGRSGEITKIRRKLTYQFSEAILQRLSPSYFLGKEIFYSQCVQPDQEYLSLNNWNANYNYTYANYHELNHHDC
The essentials: as §1

In a further assay the target is ELF4 (Homo sapiens, UniProt Q99607 1-663). The gist of the method:
as §1

The next assay deals with T3, ELF3 (Homo sapiens, UniProt P78545 1-371).
T3 sequence: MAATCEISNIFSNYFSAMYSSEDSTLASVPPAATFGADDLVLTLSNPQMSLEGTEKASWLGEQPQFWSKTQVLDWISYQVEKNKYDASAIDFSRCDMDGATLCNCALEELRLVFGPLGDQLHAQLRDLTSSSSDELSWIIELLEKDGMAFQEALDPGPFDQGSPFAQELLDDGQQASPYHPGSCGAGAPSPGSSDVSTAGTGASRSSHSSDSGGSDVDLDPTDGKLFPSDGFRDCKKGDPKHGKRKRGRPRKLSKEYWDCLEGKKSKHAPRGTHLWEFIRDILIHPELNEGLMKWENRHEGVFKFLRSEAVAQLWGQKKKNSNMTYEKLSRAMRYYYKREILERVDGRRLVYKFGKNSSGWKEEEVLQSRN
The essentials: as §1

Another assay addresses T4, ERF (Homo sapiens, UniProt P50548 1-548).
T4 sequence: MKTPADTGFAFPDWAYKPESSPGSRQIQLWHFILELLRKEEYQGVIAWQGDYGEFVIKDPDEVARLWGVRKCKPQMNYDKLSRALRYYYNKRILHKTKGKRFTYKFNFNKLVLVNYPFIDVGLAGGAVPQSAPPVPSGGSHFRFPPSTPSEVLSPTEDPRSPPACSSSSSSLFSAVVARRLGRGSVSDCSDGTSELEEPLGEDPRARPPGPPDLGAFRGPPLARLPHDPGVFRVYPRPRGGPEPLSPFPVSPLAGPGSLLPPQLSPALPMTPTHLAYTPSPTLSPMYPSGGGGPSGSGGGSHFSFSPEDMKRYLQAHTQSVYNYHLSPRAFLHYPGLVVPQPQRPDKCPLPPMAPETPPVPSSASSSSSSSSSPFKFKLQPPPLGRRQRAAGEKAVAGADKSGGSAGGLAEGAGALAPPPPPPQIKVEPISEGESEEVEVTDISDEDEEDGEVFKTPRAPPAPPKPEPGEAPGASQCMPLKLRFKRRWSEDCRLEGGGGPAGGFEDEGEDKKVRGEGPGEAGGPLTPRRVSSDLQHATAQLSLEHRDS
The essentials:
as §1

The next assay addresses T5, ETV7 (Homo sapiens, UniProt Q9Y603 1-341).
T5 sequence: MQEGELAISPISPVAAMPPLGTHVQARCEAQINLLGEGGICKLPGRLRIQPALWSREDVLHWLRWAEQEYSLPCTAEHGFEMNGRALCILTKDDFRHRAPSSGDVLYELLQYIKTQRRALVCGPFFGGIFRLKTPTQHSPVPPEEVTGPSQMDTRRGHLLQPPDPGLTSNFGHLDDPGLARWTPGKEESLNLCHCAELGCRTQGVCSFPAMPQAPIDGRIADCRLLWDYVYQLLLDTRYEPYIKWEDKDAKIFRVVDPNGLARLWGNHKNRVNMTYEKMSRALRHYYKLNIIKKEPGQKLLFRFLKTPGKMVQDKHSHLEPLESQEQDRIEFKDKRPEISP
The gist of the method:
as §1

The next assay has as its target ETV6 (Homo sapiens, UniProt P41212 1-452). The gist of the method:
as §1

A further assay addresses T6, ELK1 (Homo sapiens, UniProt P19419 1-428).
T6 sequence: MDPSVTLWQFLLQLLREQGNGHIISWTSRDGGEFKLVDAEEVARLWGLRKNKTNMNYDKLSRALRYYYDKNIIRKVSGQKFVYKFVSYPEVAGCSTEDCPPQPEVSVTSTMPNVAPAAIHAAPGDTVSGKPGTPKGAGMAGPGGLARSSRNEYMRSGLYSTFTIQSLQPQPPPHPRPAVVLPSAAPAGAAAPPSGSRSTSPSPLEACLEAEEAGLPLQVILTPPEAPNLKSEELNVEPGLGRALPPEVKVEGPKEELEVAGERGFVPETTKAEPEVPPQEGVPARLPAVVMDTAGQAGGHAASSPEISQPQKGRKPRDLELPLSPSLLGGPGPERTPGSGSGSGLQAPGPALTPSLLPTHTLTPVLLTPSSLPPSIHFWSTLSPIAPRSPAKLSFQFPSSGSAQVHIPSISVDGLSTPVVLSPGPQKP
The gist of the method: as §1

A further assay concerns the target T7, GABPA (Homo sapiens, UniProt Q06546 1-454).
T7 sequence: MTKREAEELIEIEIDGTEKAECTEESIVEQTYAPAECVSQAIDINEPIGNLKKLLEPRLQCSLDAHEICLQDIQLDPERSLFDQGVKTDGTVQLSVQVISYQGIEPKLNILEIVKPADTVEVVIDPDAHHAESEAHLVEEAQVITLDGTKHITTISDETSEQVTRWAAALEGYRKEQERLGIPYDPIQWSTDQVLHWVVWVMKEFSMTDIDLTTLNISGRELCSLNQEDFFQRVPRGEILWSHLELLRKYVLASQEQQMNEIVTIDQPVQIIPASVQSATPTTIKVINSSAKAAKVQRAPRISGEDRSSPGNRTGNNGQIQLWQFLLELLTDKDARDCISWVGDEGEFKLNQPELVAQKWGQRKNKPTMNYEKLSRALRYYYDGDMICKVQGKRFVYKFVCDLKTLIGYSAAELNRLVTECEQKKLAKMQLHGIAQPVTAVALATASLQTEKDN
The gist of the method: as §1

A further assay has as its target T8, ELK3 (Homo sapiens, UniProt P41970 1-407).
T8 sequence: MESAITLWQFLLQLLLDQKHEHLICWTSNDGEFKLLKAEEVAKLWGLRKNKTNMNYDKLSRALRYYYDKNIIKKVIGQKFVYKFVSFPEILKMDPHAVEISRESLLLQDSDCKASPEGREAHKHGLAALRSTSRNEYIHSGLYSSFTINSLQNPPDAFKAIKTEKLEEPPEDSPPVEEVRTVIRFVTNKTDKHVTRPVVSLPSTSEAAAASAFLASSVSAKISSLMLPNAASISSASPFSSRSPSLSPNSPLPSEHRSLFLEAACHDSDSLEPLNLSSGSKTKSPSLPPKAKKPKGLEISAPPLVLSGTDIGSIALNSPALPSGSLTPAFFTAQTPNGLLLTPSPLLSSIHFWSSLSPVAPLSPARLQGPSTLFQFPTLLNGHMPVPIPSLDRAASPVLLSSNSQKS
The essentials:
as §1

Another assay concerns the target T9, ELK4 (Homo sapiens, UniProt P28324-2 1-405).
T9 sequence: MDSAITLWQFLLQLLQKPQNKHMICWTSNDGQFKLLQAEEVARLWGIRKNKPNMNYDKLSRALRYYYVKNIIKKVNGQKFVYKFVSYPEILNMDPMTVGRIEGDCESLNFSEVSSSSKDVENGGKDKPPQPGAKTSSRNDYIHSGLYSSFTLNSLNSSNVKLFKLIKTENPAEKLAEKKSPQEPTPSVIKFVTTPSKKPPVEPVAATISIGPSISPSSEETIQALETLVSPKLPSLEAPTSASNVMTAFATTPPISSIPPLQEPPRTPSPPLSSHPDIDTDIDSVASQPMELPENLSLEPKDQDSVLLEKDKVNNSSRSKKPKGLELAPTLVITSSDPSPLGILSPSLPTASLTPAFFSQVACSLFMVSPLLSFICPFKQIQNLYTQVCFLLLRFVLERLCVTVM
The gist of the method: as §1

The target of the next assay is T10, ETV2 (Homo sapiens, UniProt O00321 1-342).
T10 sequence: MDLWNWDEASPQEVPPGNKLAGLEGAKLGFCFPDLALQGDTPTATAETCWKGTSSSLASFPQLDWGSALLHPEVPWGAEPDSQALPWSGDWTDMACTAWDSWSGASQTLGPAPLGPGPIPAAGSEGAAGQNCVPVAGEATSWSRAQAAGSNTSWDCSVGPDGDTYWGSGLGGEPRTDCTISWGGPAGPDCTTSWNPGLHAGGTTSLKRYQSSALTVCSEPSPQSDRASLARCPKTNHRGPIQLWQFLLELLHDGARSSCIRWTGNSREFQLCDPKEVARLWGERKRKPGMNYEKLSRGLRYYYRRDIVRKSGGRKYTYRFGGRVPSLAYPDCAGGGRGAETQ
The gist of the method:
as §1

Another assay concerns the target ETV1 (Homo sapiens, UniProt P50549 1-477). The gist of the method:
as §1

ETV6, sequence (P41212 whole entry): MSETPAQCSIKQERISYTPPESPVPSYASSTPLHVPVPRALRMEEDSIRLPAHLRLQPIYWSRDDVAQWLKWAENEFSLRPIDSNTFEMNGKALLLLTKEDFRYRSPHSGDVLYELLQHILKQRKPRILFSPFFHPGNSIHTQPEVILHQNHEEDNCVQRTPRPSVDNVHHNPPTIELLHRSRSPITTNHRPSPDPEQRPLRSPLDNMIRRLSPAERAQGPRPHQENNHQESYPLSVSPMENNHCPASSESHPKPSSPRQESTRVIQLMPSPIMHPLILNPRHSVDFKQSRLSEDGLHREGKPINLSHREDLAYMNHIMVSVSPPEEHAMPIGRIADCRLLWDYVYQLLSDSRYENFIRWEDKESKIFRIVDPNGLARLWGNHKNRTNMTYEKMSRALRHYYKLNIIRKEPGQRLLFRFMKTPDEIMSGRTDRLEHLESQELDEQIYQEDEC
SPIB, sequence (Q01892 whole entry): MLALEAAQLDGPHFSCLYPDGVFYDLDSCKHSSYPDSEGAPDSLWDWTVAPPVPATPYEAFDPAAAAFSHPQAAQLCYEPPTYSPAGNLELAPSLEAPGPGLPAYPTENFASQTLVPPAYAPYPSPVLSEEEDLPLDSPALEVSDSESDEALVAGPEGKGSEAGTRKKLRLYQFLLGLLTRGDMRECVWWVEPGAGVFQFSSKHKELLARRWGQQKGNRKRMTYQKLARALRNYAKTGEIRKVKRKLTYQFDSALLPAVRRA
ELF1, sequence (P32519 whole entry): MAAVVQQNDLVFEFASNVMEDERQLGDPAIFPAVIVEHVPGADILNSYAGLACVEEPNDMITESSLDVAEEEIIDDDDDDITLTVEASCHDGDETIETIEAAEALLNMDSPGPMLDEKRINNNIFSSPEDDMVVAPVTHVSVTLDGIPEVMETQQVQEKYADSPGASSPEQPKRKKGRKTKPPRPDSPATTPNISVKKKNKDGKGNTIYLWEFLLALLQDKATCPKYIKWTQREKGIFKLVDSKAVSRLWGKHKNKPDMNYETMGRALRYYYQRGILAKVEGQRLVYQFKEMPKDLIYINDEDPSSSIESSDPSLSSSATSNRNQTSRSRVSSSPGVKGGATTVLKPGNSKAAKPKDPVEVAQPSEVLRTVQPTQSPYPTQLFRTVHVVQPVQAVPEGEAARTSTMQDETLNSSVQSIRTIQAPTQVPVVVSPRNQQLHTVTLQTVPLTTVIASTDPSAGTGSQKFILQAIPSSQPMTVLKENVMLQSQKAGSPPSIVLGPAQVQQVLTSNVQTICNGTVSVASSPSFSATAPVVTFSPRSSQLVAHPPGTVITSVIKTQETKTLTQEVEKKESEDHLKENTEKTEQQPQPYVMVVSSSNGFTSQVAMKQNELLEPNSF
ETV1, sequence (P50549 whole entry): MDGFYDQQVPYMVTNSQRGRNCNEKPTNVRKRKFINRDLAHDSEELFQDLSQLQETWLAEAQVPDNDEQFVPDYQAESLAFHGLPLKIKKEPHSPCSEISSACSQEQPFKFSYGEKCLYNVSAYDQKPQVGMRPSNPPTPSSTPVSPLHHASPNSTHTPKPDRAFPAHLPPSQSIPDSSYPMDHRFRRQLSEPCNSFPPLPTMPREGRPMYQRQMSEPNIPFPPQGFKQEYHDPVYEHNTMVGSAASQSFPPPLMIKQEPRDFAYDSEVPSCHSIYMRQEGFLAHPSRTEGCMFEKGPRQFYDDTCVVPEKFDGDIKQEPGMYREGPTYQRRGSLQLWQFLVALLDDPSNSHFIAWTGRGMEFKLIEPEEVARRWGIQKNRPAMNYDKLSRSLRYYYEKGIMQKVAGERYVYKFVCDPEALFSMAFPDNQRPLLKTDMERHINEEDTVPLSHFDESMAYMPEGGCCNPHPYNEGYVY
ELF4, sequence (Q99607 whole entry): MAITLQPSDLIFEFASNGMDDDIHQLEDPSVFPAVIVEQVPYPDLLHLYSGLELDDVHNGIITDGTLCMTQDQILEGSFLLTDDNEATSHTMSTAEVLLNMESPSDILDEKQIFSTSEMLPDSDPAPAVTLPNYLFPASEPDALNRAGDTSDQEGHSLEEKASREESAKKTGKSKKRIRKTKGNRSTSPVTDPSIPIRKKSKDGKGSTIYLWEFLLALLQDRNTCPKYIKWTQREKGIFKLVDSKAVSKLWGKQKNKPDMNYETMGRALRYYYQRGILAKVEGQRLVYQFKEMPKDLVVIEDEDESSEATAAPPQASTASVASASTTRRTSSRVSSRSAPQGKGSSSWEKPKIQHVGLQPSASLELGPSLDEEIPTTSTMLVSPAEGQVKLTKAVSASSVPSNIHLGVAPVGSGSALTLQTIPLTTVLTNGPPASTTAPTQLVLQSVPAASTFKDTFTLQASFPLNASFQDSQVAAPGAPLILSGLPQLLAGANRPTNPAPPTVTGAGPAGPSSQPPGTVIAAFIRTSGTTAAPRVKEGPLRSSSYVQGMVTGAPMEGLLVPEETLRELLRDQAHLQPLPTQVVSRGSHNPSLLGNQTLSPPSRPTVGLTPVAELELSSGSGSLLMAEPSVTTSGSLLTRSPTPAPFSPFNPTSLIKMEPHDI

On to AATGTG, for which the binding signal in the assay with FLI1 was 1.04 fold enrichment (6-mer frequency, TF over GST control); in the assay with ELF1, 1 fold enrichment (6-mer frequency, TF over GST control); with SPIB it was 1 fold enrichment (6-mer frequency, TF over GST control); with SPIC it was 1.02 fold enrichment (6-mer frequency, TF over GST control); with ELF4, 1.03 fold enrichment (6-mer frequency, TF over GST control); with ELF3, 1.07 fold enrichment (6-mer frequency, TF over GST control). The binding signal with ERF is 1.01 fold enrichment (6-mer frequency, TF over GST control); with ETV7, 1.02 fold enrichment (6-mer frequency, TF over GST control); in the assay with ETV6, 1.01 fold enrichment (6-mer frequency, TF over GST control).

With GGTCTG, the binding signal in the assay with FLI1 is 1.03 fold enrichment (6-mer frequency, TF over GST control); with ELK1, 1.11 fold enrichment (6-mer frequency, TF over GST control); with GABPA, 1.02 fold enrichment (6-mer frequency, TF over GST control); in the assay with SPIB it was 1 fold enrichment (6-mer frequency, TF over GST control); with ELK3, 1.03 fold enrichment (6-mer frequency, TF over GST control); with ELK4 it was 1.07 fold enrichment (6-mer frequency, TF over GST control). Also, the binding signal is 1.07 fold enrichment (6-mer frequency, TF over GST control) with ETV2; 1.07 fold enrichment (6-mer frequency, TF over GST control) in the assay with ETV1; 1.09 fold enrichment (6-mer frequency, TF over GST control) in the assay with ERF; 1.02 fold enrichment (6-mer frequency, TF over GST control) with ETV6.

Source of the values: paper PMC7862700, “An all-to-all approach to the identification of sequence-specific readers for epigenetic DNA modifications on cytosine”.
